These results are taken from PubChem BioAssay.

The nature of assay [1]: compound effects on lung adenocarcinoma cell viability – A549, calcein-AM fluorescence, 48 h, basal, profiling panel (AID 1162). Also: test concentration not given here. Conditions: higher = more signal.
Assay [2] in a line: compound effects on differentiated 3T3-L1 adipocyte viability – cell-based, 3T3-L1 adipocytes, calcein-AM fluorescence, 48 h, basal, profiling panel (AID 1163). Also: test concentration not given here. Conditions: 3T3-L1 adipocytes viability, higher = more signal.
A short description of assay [3]: compound effects on hepatocellular carcinoma cell viability – HepG2, calcein-AM fluorescence, 48 h, basal, profiling panel (AID 1164). Also: test concentration not given here. To be noted: higher = more signal.
Assay [4] is described as follows: compound effects on multiple myeloma cell viability – MM1S, calcein-AM fluorescence, 48 h, basal, profiling panel (AID 1165).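 Also: viability of MM1S multiple myeloma cells under basal unstimulated conditions; test concentration not given here.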 To be noted: higher = more signal.
Assay [5] can be described thus: calcein-AM signal in unstimulated myeloma cells – cell-based, calcein-AM fluorescence, 48 h, PK04 Diversity Set, profiling panel (AID 1166).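 Also: cells grown under basal conditions without added stimulus; test concentration not given here.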 Conditions: RPMI8226 myeloma viability, higher = more signal.
The nature of assay [6]: JC-1 mitochondrial signal, unstimulated HepG2 cells – cell-based, JC-1 fluorescence, 24 h, 100 nL compound, profiling panel (AID 1167). Also: test concentration not given here. To be noted: HepG2 mitochondrial potential, higher = more signal.
Assay [7] is described as follows: JC-1 mitochondrial signal, unstimulated adipocytes – cell-based, JC-1 fluorescence, 3T3-L1 adipocytes, 24 h, 100 nL compound, profiling panel (AID 1168). Also: test concentration not given here. To be noted: JC-1 mitochondrial fluorescence, higher = more signal, called active from +8 up or from −8 down.
The nature of assay [8]: JC-1 mitochondrial signal, unstimulated myeloma cells – cell-based, JC-1 fluorescence, RPMI8226, 24 h, 100 nL compound, profiling panel (AID 1169). Also: test concentration not given here. Conditions: JC-1 mitochondrial potential fluorescence, higher = more signal.
Assay [9] in a line: JC-1 mitochondrial signal, unstimulated MM1S myeloma – cell-based, JC-1 fluorescence, 24 h, 100 nL compound, profiling panel (AID 1170). Also: test concentration not given here. Conditions: MM1S mitochondrial potential, higher = more signal.
Assay [10] is described as follows: resazurin metabolic signal in A549 cells – cell-based, resazurin fluorescence, 24 h, PK04 Diversity Set, profiling panel (AID 1171). Also: test concentration not given here. To be noted: A549 viability, higher = more signal, called active from +8 up or from −8 down. In general terms: Resazurin is reduced to fluorescent resorufin, in cell work by metabolically active cells.
Assay [11] can be described thus: resazurin metabolic signal in HepG2 cells – cell-based, resazurin fluorescence, 24 h, PK04 Diversity Set, profiling panel (AID 1172). Also: test concentration not given here. To be noted: HepG2 viability, higher = more signal.
Assay [12] can be described thus: budding yeast growth changes without added modifier – OD600, strain BY4716, 24 h, basal condition, primary screen (AID 1173). Conditions: S. cerevisiae BY4716 growth, OD600, 24 h; higher = more signal, called active from +8 up or from −8 down.
A short description of assay [13]: viability profiling in MM1S myeloma cells – cell-based, resazurin fluorescence, basal, 24 h, PK04 Diversity Set, profiling panel (AID 1174). Also: test concentration not given here. To be noted: higher = more signal, called active from +8 up or from −8 down.
The target of assay [14] is Dihydroorotate dehydrogenase (quinone), mitochondrial (Plasmodium falciparum (isolate 3D7)) (UniProt Q08210). Description: inhibition of P. falciparum DHODH – biochemical, C-terminal His tag, absorbance 600 nm, primary screen (AID 1175).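 Also: recombinant parasite enzyme with a five histidine tag at its C terminus; test concentration not given here.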 To be noted: PfDHODH enzyme, DCIP absorbance 600 nm; higher = more signal, called active from +8 up or from −8 down.
Assay [15] can be described thus: inhibition of PAO1 biofilm formation – strain PAO1, LB-PBS medium, absorbance 600 nm, primary screen (AID 1176). Also: test concentration not given here. To be noted: P. aeruginosa PAO1 growth/biofilm, A600, 12 h; higher = more signal.
Assay [16] can be described thus: growth modulation of vineyard yeast isolate – strain RM11-1a, OD600, basal, 24 h, primary screen (AID 1177).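 Also: cultures grown under basal conditions with no added stressor; test concentration not given here.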 To be noted: S. cerevisiae RM11-1a growth, OD600, 24 h; higher = more signal, called active from +8 up or from −8 down.
Assay [17] can be described thus: growth of efflux-deficient E. coli DRC39 – strain DRC39, OD650, 24 h, E. coli filamentation inducers, primary screen (AID 1178).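 Also: growth measured as culture turbidity by optical density at 650 nm; test concentration not given here.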 Conditions: E. coli DRC39 acrAB, higher = more signal, called active from +8 up or from −8 down.
Assay [18] is described as follows: growth of efflux-deficient E. coli DRC39 – strain DRC39, OD650, 48 h, E. coli filamentation inducers, primary screen (AID 1179).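 Also: screen aims at cell division blockers that make cells filament.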 To be noted: E. coli DRC39 delta-acrAB growth, higher = more signal, called active from +8 up or from −8 down.
Assay [19] is described as follows: viability profiling in RPMI8226 myeloma cells – cell-based, resazurin fluorescence, basal, 24 h, PK04 Diversity Set, profiling panel (AID 1180).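 Also: RPMI8826 multiple myeloma cell line at 5000 cells per well; test concentration not given here.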 Conditions: higher = more signal.
The target in assay [20] is E3 ubiquitin-protein ligase XIAP (Homo sapiens) (UniProt P98170). Description: small molecules binding XIAP protein – biophysical, small-molecule microarray, fluorescence 635 nm, primary screen (AID 1181).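 Also: score merges 667 nm emission and signal to noise over triplicate slides.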 To be noted: higher = more signal.

Each structure is given as a SMILES string. Active and inactive are the calls of the source. Unless noted, no rule for the calls is given here.

Chain of E3 ubiquitin-protein ligase XIAP (Homo sapiens) (P98170 whole entry, looked up): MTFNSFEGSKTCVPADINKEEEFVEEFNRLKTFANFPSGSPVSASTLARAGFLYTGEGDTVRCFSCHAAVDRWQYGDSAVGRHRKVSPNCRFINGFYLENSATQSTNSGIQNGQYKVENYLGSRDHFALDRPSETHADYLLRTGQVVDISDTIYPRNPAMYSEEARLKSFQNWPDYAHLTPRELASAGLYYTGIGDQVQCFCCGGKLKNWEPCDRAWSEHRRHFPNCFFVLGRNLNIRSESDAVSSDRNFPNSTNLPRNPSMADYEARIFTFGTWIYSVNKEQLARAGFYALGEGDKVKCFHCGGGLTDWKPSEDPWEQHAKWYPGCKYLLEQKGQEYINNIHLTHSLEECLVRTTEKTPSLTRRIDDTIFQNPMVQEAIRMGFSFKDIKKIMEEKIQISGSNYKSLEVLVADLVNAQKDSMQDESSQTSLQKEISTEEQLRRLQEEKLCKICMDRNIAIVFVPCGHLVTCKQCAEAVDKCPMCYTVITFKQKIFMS
Chain of Dihydroorotate dehydrogenase (quinone), mitochondrial (Plasmodium falciparum (isolate 3D7)) (Q08210 whole entry, looked up): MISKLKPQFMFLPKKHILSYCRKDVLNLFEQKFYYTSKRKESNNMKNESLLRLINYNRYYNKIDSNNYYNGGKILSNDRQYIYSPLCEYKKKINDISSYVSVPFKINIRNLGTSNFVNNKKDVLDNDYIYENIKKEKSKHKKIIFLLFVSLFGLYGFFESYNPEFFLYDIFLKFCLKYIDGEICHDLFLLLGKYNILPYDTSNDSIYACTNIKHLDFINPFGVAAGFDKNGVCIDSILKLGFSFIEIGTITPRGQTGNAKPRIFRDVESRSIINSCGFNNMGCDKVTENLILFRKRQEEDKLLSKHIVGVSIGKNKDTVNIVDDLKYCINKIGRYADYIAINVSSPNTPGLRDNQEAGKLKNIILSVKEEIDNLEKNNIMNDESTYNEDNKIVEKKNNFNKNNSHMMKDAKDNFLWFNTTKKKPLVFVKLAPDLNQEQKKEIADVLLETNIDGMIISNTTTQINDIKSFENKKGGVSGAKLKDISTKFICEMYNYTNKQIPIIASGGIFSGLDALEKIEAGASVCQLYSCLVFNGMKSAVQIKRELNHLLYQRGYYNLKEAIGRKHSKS

On to `NC(=O)NCC#Cc1ccc2c(c1)[C@]1(C(=O)N2)[C@H](C(=O)O)[C@H]2C(=O)O[C@H](c3ccccc3)[C@H](c3ccccc3)N2[C@@H]1c1ccc(OCCO)cc1`, for which the z-score in assay [1] is 0.0179; in assay [2], 0.359; in assay [3], -0.519; in assay [4], 0.231; in assay [5], 0.12; in assay [6], -2.3. The z-score was -0.483 (inactive) in assay [7]; 0.00293 in assay [8]; 0.12 in assay [9]; 0.721 (inactive) in assay [10]; 0.626 in assay [11]; 0.0086 (inactive) in [12]. For the same compound, the z-score is 0.557 (inactive) in [13]; 0.545 (inactive) in assay [15]; -0.285 (inactive) in assay [16]; -0.0444 (inactive) in assay [17]; -0.721 (inactive) in assay [18]; 0.547 in [19]. The composite z-score in assay [14] was -0.932 (inactive); in assay [20], 0.361.

On to `C=C(COC)C(=O)CC[C@@H](OC(=O)c1cccnc1)c1ccc(OCCO)cc1`, for which the z-score in assay [1] was -0.1; in [2] it was -0.486; in assay [3] it was -0.419; in assay [4] it was -2.55; in [5] it was -1.29; in [6] it was -1.89. Further, the z-score was 0.42 (inactive) in assay [7]; 0.829 in assay [8]; -0.374 in assay [9]; -0.284 (inactive) in assay [10]; 0.379 in assay [11]; -16 (active) in assay [12]. In addition, the z-score was 0.556 (inactive) in [13]; 0.178 (inactive) in assay [15]; -0.499 (inactive) in assay [16]; 0.864 (inactive) in [17]; 0.441 (inactive) in [18]; 0.221 in assay [19]. Also, the composite z-score is -3.49 (inactive) in assay [14] and -0.184 in assay [20].

For the compound `C=C(/C(=C/C[C@H](OC(=O)c1ccncc1)c1ccc(CO)o1)c1cc(C(=O)OC)ccc1OC)C(C)C`, the z-score in assay [1] was -0.762; in assay [2] it was -0.0308; in assay [3], -1.15; in [4] it was -1.26; in assay [5], -0.524; in assay [6], -0.133. Also, the z-score in assay [7] was -1.63 (inactive); in assay [8], -0.324; in assay [9] it was -0.251; in [10], -0.18 (inactive); in [11], -0.154; in assay [12], -0.368 (inactive). Besides, the z-score in assay [13] is -0.797 (inactive); in [15], 1.38 (inactive); in assay [16], 0.112 (inactive); in assay [17], -0.825 (inactive); in assay [18] it was -0.655 (inactive); in assay [19] it was -0.9. The composite z-score in assay [14] was -0.913 (inactive); in [20], -0.124.

Turning to `COc1ccccc1CN1C(=O)c2ccccc2[C@@]2(Cc3ccccc3N(CC(F)(F)F)C2=O)[C@@H]1c1ccc(CO)cc1`, the z-score in [1] was -0.912; in assay [2], -0.744; in assay [3], 0.162; in assay [4], 0.291; in [5], -0.956; in assay [6] it was -0.505. Further, the z-score in [7] is -0.363 (inactive); in [8], -0.0759; in assay [9], -0.946; in assay [10], -0.682 (inactive); in [11], -0.108; in assay [12], 0.981 (inactive). The z-score was -0.987 (inactive) in assay [13]; 0.723 (inactive) in [15]; 0.36 (inactive) in assay [16]; 0.224 (inactive) in [17]; 0.499 (inactive) in assay [18]; -0.624 in assay [19]. Besides, the composite z-score in assay [14] is -11.7 (active); in assay [20] it was 0.0819.

As for `C=CCNC(=O)[C@H]1[C@@H]2C(=O)O[C@@H](c3ccccc3)[C@@H](c3ccccc3)N2[C@@H](c2ccc(O)cc2)[C@]12C(=O)N(C(=O)OCCOC)c1ccccc12`, the z-score in assay [1] was -0.335; in assay [2] it was 1.19; in [3], -0.513; in [4] it was -1.79; in assay [5], -1.66; in assay [6], -1.67. For the same compound, the z-score is 0.0113 (inactive) in [7]; -1.01 in assay [8]; 0.338 in [9]; -1.56 (inactive) in assay [10]; -0.757 in assay [11]; 0.628 (inactive) in [12]. For the same compound, the z-score in assay [13] is -0.331 (inactive); in [15] it was 0.229 (inactive); in assay [16], 0.931 (inactive); in assay [17], -0.919 (inactive); in assay [18], -1.08 (inactive); in [19], 0.164. The values for the composite z-score in [14] and in assay [20] were 0.747 (inactive) and -0.02, respectively.

With `C=CCC(OC(C)=O)[C@@H]1[C@@H](N(Cc2cc3ccccc3o2)C(=O)Cc2ccc(F)cc2)c2cc(OCCCO)ccc2N1C(=O)c1ccc2ccccc2c1` (stereo not given in full), the z-score in assay [1] was -0.0032; in assay [2], -0.0993; in assay [3], 1.93; in assay [4] it was -0.915; in [5], 0.0905; in assay [6], 0.855. Also, the z-score in assay [7] is 0.0661 (inactive); in assay [8], -0.159; in assay [9], 0.687; in assay [10] it was 0.443 (inactive); in assay [11] it was -0.081; in assay [12] it was 0.615 (inactive). The z-score in assay [13] is 0.514 (inactive); in assay [15], 0.35 (inactive); in assay [16], -0.41 (inactive); in assay [17] it was -0.698 (inactive); in assay [18] it was -0.649 (inactive); in [19] it was 0.304. Further, the composite z-score in [14] was -1.04 (inactive); in assay [20], 0.555.

With `COCCOC(=O)N1C(=O)[C@@]2(c3cc(C#CC4=CCCCC4)ccc31)[C@H](c1ccc(OCCO)cc1)N1[C@H](c3ccccc3)[C@H](c3ccccc3)OC(=O)[C@H]1[C@@H]2C(=O)NC[C@H](O)c1ccccc1`, the z-score in assay [1] is 0.148; in assay [2], 0.72; in assay [3], 0.688; in assay [4] it was -1.54; in assay [5], -2.03; in assay [6], -0.9. Besides, the z-score in assay [7] is 0.758 (inactive); in [8] it was -0.784; in assay [9], -0.964; in [10], 0.607 (inactive); in [11], 0.334; in assay [12], 2.36 (inactive). Also, the z-score in assay [13] is -0.363 (inactive); in assay [15], 3.6 (inactive); in [16], 2.83 (inactive); in [17], -0.441 (inactive); in assay [18], -0.16 (inactive); in assay [19], -0.48. The composite z-score in assay [14] is 0.184 (inactive); in assay [20] it was -0.12.

In the case of `COc1ccc([Si](C)(C)[C@H]2[C@H](CC(=O)N(CCO)Cc3ccccc3)O[C@@]3(C(=O)N(Cc4cccc(N5CCOC5=O)c4)c4ccccc43)[C@@H]2C)cc1`, the z-score in [1] was -1.49; in assay [2], 0.836; in [3] it was -2.16; in assay [4], -1.79; in [5] it was -4.29; in [6] it was 0.917. The z-score in assay [7] was -0.606 (inactive); in assay [8] it was -1.16; in assay [9] it was -1.56; in assay [10], -3.44 (inactive); in [11], -2.5; in assay [12], 0.181 (inactive). In addition, the z-score is -3.55 (inactive) in [13]; 1.28 (inactive) in [15]; 2.36 (inactive) in assay [16]; -0.566 (inactive) in [17]; -0.639 (inactive) in assay [18]; -3.7 in [19]. In addition, the composite z-score is 0.966 (inactive) in assay [14] and -0.0562 in [20].

`CCOC(=O)C[C@H]1[C@H](OC(=O)c2ccccc2-c2ccccc2)[C@@H](NC(=O)C2CCCCC2)c2cc(OCCCO)ccc2N1C(=O)Cc1ccc(OC)cc1`: the z-score in assay [1] is 0.544; in assay [2], 0.744; in [3], 0.43; in assay [4], -0.524; in assay [5] it was -0.593; in [6], 0.908. The z-score in assay [7] was -0.388 (inactive); in assay [8], -0.285; in assay [9], -0.663; in assay [10], 0.361 (inactive); in assay [11] it was -0.18; in assay [12], 0.0422 (inactive). Moreover, the z-score in assay [13] is -0.257 (inactive); in [15] it was 0.0238 (inactive); in assay [16], -0.508 (inactive); in [17] it was -0.506 (inactive); in assay [18], -0.657 (inactive); in [19], -0.466. Besides, the results for the composite z-score in assay [14] and in assay [20] were 0.0563 (inactive) and -0.159, respectively.
